Shown are actives, neighbours in structure and some others; about 4.1% of the full set was active somewhere.
hcDAF-12 act = H. contortus DAF-12 activation, primary screen | HEK293 hcDAF-12 lit1-tk-luc reporter, luminescence; 0% DMSO, 100% Δ7-dafachronic acid | activation, % at 6.8 µM | 370,000 compounds, 1.4% hits | AID 652067;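 active = activation above the mean of all tested compounds plus 3 SD, cut at about 5.5% in these data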;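 also: 100% = response to 3 µM Δ7-dafachronic acid high control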
DAX1 inh-1 = NR0B1 (DAX1) inhibition; P51843; AID 504766; 340,000 compounds, 0.99% hits; inhibition, % at 6.75 µM; HEK293 Gal4-DAX1 luciferase reporter, luminescence;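 active = inhibition above the mean over all tested compounds plus 3 SD, cut at about 4.2% in these data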;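 also: 0% = DAX1-transfected cells with DMSO and 100% = empty-vector control cells with DMSO; inhibition shows as a rise in luminescence from relieved DAX1 repression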
Target sequence (P51843 207-470 limits assumed): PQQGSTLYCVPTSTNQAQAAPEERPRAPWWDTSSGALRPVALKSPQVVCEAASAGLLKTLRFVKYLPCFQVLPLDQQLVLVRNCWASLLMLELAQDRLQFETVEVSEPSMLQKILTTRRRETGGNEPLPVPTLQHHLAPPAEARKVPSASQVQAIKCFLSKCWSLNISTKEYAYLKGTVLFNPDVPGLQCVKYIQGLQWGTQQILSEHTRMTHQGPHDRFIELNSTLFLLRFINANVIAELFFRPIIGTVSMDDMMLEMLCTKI
hgDAF-12 ag = hgDAF-12 agonism, primary luciferase screen. HEK293 GAL4-hgDAF12 UAS-luciferase reporter, agonist luminescence; normalized to butyrate control. activation, % at 6.8 µM. 370,000 compounds, 1.8% hits;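 active = activation above a cutoff set at the mean of all screened compounds plus 3 SD, cut at about 10% in these data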;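 also: 0% = DMSO wells and 100% = sodium butyrate wells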
DAX1 inh-2 = inhibitors of DAX1 repression of SF-1 activated StAR promoter. HEK293T StAR-luciferase reporter, SF-1/DAX-1 repression relief. AID 652010. inhibition, % at 6.8 µM. 370,000 compounds, 1.1% hits;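 active = inhibition above the mean over all tested compounds plus 3 SD, cut at about 3.6% in these data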;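 also: 0% = DAX-1 cells with DMSO and 100% = cells lacking DAX-1 with DMSO; higher inhibition means more luminescence from relief of DAX-1 repression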
ssDAF-12 act = activates DAF-12 receptor from parasite S. stercoralis; 370,000 compounds, 1% hits; activation, % at 6.8 µM; AID 652126; HEK293 ssDAF-12/GRIP1 lit1-tk-luc reporter, luminescence; % of 3 µM dafachronic acid response;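 active = activation above the mean over all tested compounds plus 3 SD, cut at about 0.9% in these data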;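 also: 0% = DMSO-only wells and 100% = 3 µM delta7-dafachronic acid wells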
LXR ag = activates human LXR-beta, counter-screen for hcDAF-12 agonists | HEK293 Gal4-LXR tk-luc reporter, luminescence, 24 h; normalized: DMSO 0%, positive control 100% | activation, % at 6.8 µM | 3,400 tested, under 10 active | shares compounds with hcDAF-12 act | AID 743027;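 active = mean percent activation of the reporter above a cutoff set as the average over tested compounds plus their standard deviation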
hcDAF12 ag = hcDAF-12 agonism, confirmation assay; shares compounds with hcDAF-12 act; HEK293 hcDAF-12 lit1-tk-luc reporter, luminescence; % of Δ7-dafachronic acid response; activation, % at 6.8 µM; 3,400 compounds, 61% hits; AID 743032;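 active = mean activation across triplicate tests above the threshold derived from the earlier primary screen, cut at about 5.5% in these data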;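 also: 0% = DMSO only wells and 100% = 3 µM Δ7-dafachronic acid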
Numbers without * were called inactive; · = not tested or not shown; ! = a repeat was not active.

SMILES	hcDAF-12 act	DAX1 inh-1	hgDAF-12 ag	DAX1 inh-2	ssDAF-12 act	LXR ag	hcDAF12 ag
CN(C)Cc1c(C(=O)Nc2ccccc2)[nH]c2ccccc12	7.1*	1	9	2	1	0	1
CCOC(=O)c1nc2ccccc2nc1C	6.9*	1	-1	0	-2	0	2
COCCCNC(=O)C(=O)C1C(=O)Nc2ccccc21 (centres undefined)	11*	0	0	0	0	0	3
COC(=O)[C@]12C[C@H](CC(=O)NCC34CC5CC(CC(C5)C3)C4)C(=O)N(CCc3ccc(OC)c(OC)c3)C1=C[C@H](C(C)C)O[C@@H]2C1CC1	-1	·	0	0	-1	·	·
Cc1ccc(NC(=O)N2CCCC2)cc1Cl	-1	0	0	1	0	·	·
CN(C)c1ccc(-c2cc3ccccc3c(=O)o2)cc1	9.5*	2	20*	3	1.7*	2	16*
COc1ccccc1/C=C/C(=O)c1ccc(Cl)cc1	-1	-1	4	-1	-1	·	·
O=c1oc2ccccc2c(Nc2cc3ccccc3cc2O)c1[N+](=O)[O-]	8.3*	-3	17*	-1	1.0*	1	14*
CC(=O)Nc1c(O)[nH]c2ccccc12	1	0	1	0	-1	·	·
C=CCN1C(=O)[C@@H](CC(=O)N2CCCC2)[C@]2(C(=O)OCC)CCCCC/C=C/12	0	·	-3	1	-1	·	·
Cc1ccc(NC(=O)CSc2nc(C)cc(=O)[nH]2)c(C)c1	-3	·	0	0	-1	·	·
CCC(C)N1C(=O)S/C(=C/c2ccc(N3CCOCC3)cc2C)C1=O (centres undefined)	-2	2	4	-1	-2	·	·
CCOC(=O)[C@]12CCCCC/C=C\1N(CCc1ccc(Cl)cc1)C(=O)[C@H]2CC(=O)NCc1ccccc1	-3	·	2	1	-1	·	·
Cc1cccc(-c2nc3ccccc3c(=O)n2N)c1	1	1	-1	0	-1	·	·
O=C(NCC1CCCO1)c1cc2c(s1)CCC2 (centres undefined)	7.7*	4	4	2	-2	0	2
COC(=O)CSc1nc2ccc(C)cc2[nH]1	2	1	0	1	-1	·	·
CC1CCCCN1C(=O)CSCC(=O)Nc1nc(-c2cccs2)cs1 (centres undefined)	6.6*	1	7	1	0	0	2
CCOC(=O)c1sc(NC(=O)c2ccco2)nc1C	2	1	-1	1	-1	·	·
COc1ccc(/C(N)=N/OC(=O)c2ccc(Br)o2)cc1	8.4*	2	5	0	0	0	4
CC(=O)NCCC(=O)N1CCc2c([nH]c3ccccc23)C1c1cccc(C)c1 (centres undefined)	7.1*	1	9	0	0	0	7.6*
COc1ccc(OC)c(NC(=O)/C=C/c2ccccc2[N+](=O)[O-])c1	-1	-1	-1	-1	-1	·	·
Cn1c2ccc(F)cc2c2nc3ccccc3nc21	7.1*	2	3	0	1	0	8.3*
Brc1cccc(-c2nc3c4ccccc4ccn3c2Cc2ccccc2)c1	7.2*	·	1	-1	1.0*	0	7.4*
CC1=C(C#N)C(c2ccccc2O)C(C#N)=C(C)N1	9.6*	2	8	0	1	0	5.7*
O=C(/C=C\Nc1cccc(F)c1)c1cccs1	9.8*	3	8	3.6*	1.5*	2	18*
SMILES	hcDAF-12 act	DAX1 inh-1	hgDAF-12 ag	DAX1 inh-2	ssDAF-12 act	LXR ag	hcDAF12 ag
C[C@H]1CCC[C@@H](O)CC(=O)c2c(O)cc(O)cc2CC(=O)O1	-1	·	-9	-4	-1	·	·
CCOC(=O)C1=NOC(C(C)=O)(C(=O)NC2CCCC2)C1 (centres undefined)	-1	·	1	1	-1	·	·
c1ccc2[nH]c(-c3ccnc4ccccc34)nc2c1	6.7*!	-1	6	1	-1	0	7.9*
O=C(C1CCCN(S(=O)(=O)c2cccs2)C1)N1CCN(Cc2ccccc2)CC1 (centres undefined)	-3	·	2	-1	-1	·	·
COCc1cc(C)nc(SCC(=O)Nc2nc(C)cs2)c1C#N	9.7*	-2	10	2	0	1	6.3*
Cc1ccc(-c2nc3ncccn3c2NC(=O)c2ccccc2)cc1	-2	·	3	-1	-1	·	·
O=C(NN1C(=O)c2ccccc2NC1c1ccco1)c1ccc(Br)cc1 (centres undefined)	-1	0	-1	0	0	·	·
C/C(=N\NC(=O)c1ccc(Cl)cc1)c1ccccn1	0	2	-1	1	-1	·	·
O=C(O)c1ccccc1OCc1nc2ccccc2s1	9.2*	3	10	2	1.2*	1	7.2*
CC(=O)c1ccc(OC(C)c2nc3ccccc3s2)cc1 (centres undefined)	7.7*	2	5	0	1.0*	0	9.6*
Cc1cc(NCCOCCO)n2ncc(-c3ccc(Cl)cc3)c2n1	6.7*	4	10	3.7*	1.0*	1	6.8*
CN(N=Cc1ccccc1O)c1ccc2ccccc2n1	8.6*	4	12*	2	2.4*	2	12*
C/C(=N\NC(=O)c1ccccn1)c1ccc(Cl)cc1	5	·	9	3	0	·	·
Cc1cc(C)c2c(N)c(C(=O)Nc3nccs3)sc2n1	18*	-4	16*	2	2.3*	2	24*
C=CCN1C(=O)c2n[nH]c(C(C)C)c2C1c1ccc(C)cc1 (centres undefined)	-2	·	-2	-1	-1	·	·
Cc1cccc(-n2ncc3c(NCCCO)ncnc32)c1	6.6*	1	12*	4	0	1	3
O=C(C1CCC1)N1CCc2cc(S(=O)(=O)C3CCN(Cc4ccc(F)cc4)CC3)ccc21	-1	·	1	0	-1	·	·
COCc1cc(N2CCN(C(=O)OC(C)(C)C)C[C@@H]2C)ccc1N1CC[C@H](O)C1	-3	·	0	-1	-1	·	·
CCCc1cc2c(=O)c(-c3nc4ccccc4s3)c(COCC(=O)O)oc2cc1O	6.8*	1	9	1	0.9*	0	7.7*
CCCCOc1cccc(C(=O)NCCc2ccccc2-c2ccccc2CCC(=O)NCc2ccccc2)c1	1	·	3	0	-1	·	·

Assay outcomes as filed in PubChem BioAssay.
